# Where two headings read alike, the source gives them in different places.
# Experiments:
# Set-up in all cases: species or system human, MV4-11 + K-562 + COLO205 + SK-N-BE2 + OVCAR-8
# AURKA = conditions: read-out: apparent Kd, n = 1
# CDK7 = conditions: read-out: apparent Kd; compound concentrations: 100 nM and 1000 nM (sheet 'Samples'), CATDS: 1.6224786894182001E-2; n = 1
# NUAK1 = conditions: read-out: apparent Kd, compound concentrations: 100 nM and 1000 nM (sheet 'Samples'), n = 1
# PIK3CG = conditions: read-out: apparent Kd, compound concentrations: 100 nM and 1000 nM (sheet 'Samples'), n = 1
# PRKAG1 = conditions: read-out: apparent Kd; compound concentrations: 100 nM and 1000 nM (sheet 'Samples'), CATDS: 1.89897373320012E-2; n = 1
# STK10 = conditions: read-out: apparent Kd; compound concentrations: 100 nM and 1000 nM (sheet 'Samples'), CATDS: 1.3341325559896399E-2; n = 1
# TGFBR2 = conditions: read-out: apparent Kd, compound concentrations: 100 nM and 1000 nM (sheet 'Samples'), n = 1
# ABCD3 = conditions: read-out: apparent Kd, n = 1
# PIM2 = conditions: read-out: apparent Kd; compound concentrations:100 nM and 1000 nM (sheet 'Samples'); n = 1
# ACVR2B = conditions: read-out: apparent Kd, n = 1
# MAPK10 = conditions: read-out: apparent Kd, n = 1
# MAPK11 = conditions: read-out: apparent Kd, n = 1
# SYK = conditions: read-out: apparent Kd, n = 1
# EPHA4 = conditions: read-out: apparent Kd; compound concentrations: 100 nM and 1000 nM (sheet 'Samples'), CATDS: 5.0335970342337201E-2; n = 1
# EPHB3 = conditions: read-out: apparent Kd; compound concentrations: 100 nM and 1000 nM (sheet 'Samples'), CATDS: 2.4596610963575599E-2; n = 1
# EPHB4 = conditions: read-out: apparent Kd; compound concentrations: 100 nM and 1000 nM (sheet 'Samples'), CATDS: 9.4734389919906598E-2; n = 1
# BMPR1A = conditions: read-out: apparent Kd, compound concentrations: 100 nM and 1000 nM (sheet 'Samples'), n = 1
# PKN3 = conditions: read-out: apparent Kd; compound concentrations: 100 nM and 1000 nM (sheet 'Samples'), CATDS: 0.111672357015452; n = 1
# [1] = compound concentrations:100 nM and 1000 nM (sheet 'Samples')
structure (smiles),measurement,setting,value
CN1C(=O)c2ccccc2N(C)c2nc(Nc3cnn(C4CCNCC4)c3)ncc21 [XMD-17-51],potency estimated from few doses,"AURKA; compound concentrations: 100 nM and 1000 nM (sheet 'Samples'), CATDS: 0.190670193315162",5.82 nM
same,potency estimated from few doses,CDK7,901 nM
same,potency estimated from few doses,NUAK1; CATDS: 0.118275245978952,11.6 nM
same,potency estimated from few doses,PIK3CG; CATDS: 5.0205811396743898E-2,50.7 nM
same,potency estimated from few doses,PRKAG1,530 nM
same,potency estimated from few doses,STK10,2180 nM
same,potency estimated from few doses,TGFBR2; CATDS: 1.41245865647958E-2,1610 nM
CNC1=NC(=O)/C(=C/c2ccc3ncccc3c2)S1 [RO4595949-000],potency estimated from few doses,PIK3CG; CATDS: 8.0370856047911096E-2,401 nM
CCn1cc(-c2ccnc3[nH]c(-c4cccc(CN(C)C)c4)cc23)c(-c2ccc(NC(=O)N(C)C)cc2)n1 [GSK1070916],potency estimated from few doses,ABCD3; [1],1970 nM
same,potency estimated from few doses,AURKA; [1],197 nM
CS(=O)(=O)Cc1ccc(Nc2nccc(-c3c(-c4cccc(NC(=O)C5CCCCC5)c4)nn4ncccc34)n2)cc1 [GSK350559A],potency estimated from few doses,ABCD3; [1],1580 nM
same,potency estimated from few doses,PIM2,2040 nM
NC1=NC(=O)/C(=C/c2ccc3ncccc3c2)S1 [RO4569139-000],potency estimated from few doses,PIK3CG; CATDS: 0.108121816897262,432 nM
CCc1nc(-c2cccc(N(C)S(=O)(=O)c3ccccc3)c2)c(-c2ccnc(Nc3ccc(N4CCN(C(C)=O)CC4)nc3)n2)s1 [GSK1645895A],potency estimated from few doses,"ABCD3; compound concentrations: 100 nM and 1000 nM (sheet 'Samples'), CATDS: 0.16057119825567601",1310 nM
Cc1cccc(-c2cc(-c3c[nH]nc3-c3ccccn3)ccn2)c1 [GW679395X],potency estimated from few doses,ABCD3; [1],1200 nM
same,potency estimated from few doses,ACVR2B; [1],1660 nM
same,potency estimated from few doses,MAPK10; [1],1730 nM
same,potency estimated from few doses,MAPK11; [1],1350 nM
same,potency estimated from few doses,SYK; [1],2310 nM
COc1ccc(Nc2nccc(N3CCC(NC(=O)Nc4ccc5c(c4)OCO5)C3)n2)cc1 (stereo not drawn) [GSK1379745A],potency estimated from few doses,"ABCD3; compound concentrations: 100 nM and 1000 nM (sheet 'Samples'), CATDS: 3.9996680208342399E-2",1500 nM
same,potency estimated from few doses,"ACVR2B; compound concentrations: 100 nM and 1000 nM (sheet 'Samples'), CATDS: 4.7768277435408998E-2",1050 nM
same,potency estimated from few doses,"MAPK10; compound concentrations: 100 nM and 1000 nM (sheet 'Samples'), CATDS: 3.9230525665234099E-2",1570 nM
same,potency estimated from few doses,"MAPK11; compound concentrations: 100 nM and 1000 nM (sheet 'Samples'), CATDS: 3.6090086264463E-2",1900 nM
same,potency estimated from few doses,"SYK; compound concentrations: 100 nM and 1000 nM (sheet 'Samples'), CATDS: 3.71249657659821E-2",1780 nM
Cc1ccc(O)cc1Nc1ccnc2cc(-c3ccccn3)ccc12.Cl [GW440139A],potency estimated from few doses,"ACVR2B; compound concentrations: 100 nM and 1000 nM (sheet 'Samples'), CATDS: 0.21714398687124201",5.63 nM
same,potency estimated from few doses,EPHA4,81.6 nM
same,potency estimated from few doses,EPHB3,2120 nM
same,potency estimated from few doses,EPHB4,20.9 nM
same,potency estimated from few doses,TGFBR2; CATDS: 0.155660799519896,9.12 nM
COc1cccc(-n2ncc3c(N/N=C/c4ccc(C(=O)NCCN(C)C)cc4)ncnc32)c1.Cl [GW784307A],potency estimated from few doses,BMPR1A; CATDS: 4.33451441122037E-2,353 nM
NC(=O)c1cccc(Nc2nccc(Nc3cccc4[nH]ncc34)n2)c1 [GW782612X],potency estimated from few doses,"ACVR2B; compound concentrations: 100 nM and 1000 nM (sheet 'Samples'), CATDS: 0.173302967359416",52.4 nM
same,potency estimated from few doses,"AURKA; compound concentrations: 100 nM and 1000 nM (sheet 'Samples'), CATDS: 4.2767473291312301E-2",808 nM
same,potency estimated from few doses,BMPR1A; CATDS: 3.8772747112030999E-2,1090 nM
same,potency estimated from few doses,NUAK1; CATDS: 5.2412926017760202E-2,475 nM
same,potency estimated from few doses,TGFBR2; CATDS: 0.37560252723777299,17 nM
COc1ccc(-n2cnc3c(N)ncnc32)cc1 [SKF-97236],potency estimated from few doses,"ABCD3; compound concentrations: 100 nM and 1000 nM (sheet 'Samples'), CATDS: 0.13687794544238399",1490 nM
COc1cc(Nc2ccnc3cc(-c4ccncc4)ccc23)cc(OC)c1OC.Cl [GW494610A],potency estimated from few doses,BMPR1A; CATDS: 3.04170421320503E-2,486 nM
same,potency estimated from few doses,"MAPK11; compound concentrations: 100 nM and 1000 nM (sheet 'Samples'), CATDS: 2.2230478875047501E-2",1610 nM
same,potency estimated from few doses,PKN3,24.1 nM

# From publication PMC11062922 (Nature Chemical Biology, 2023)
